Residue numbers refer to the chain shown, from its start. Names may count otherwise.

B1: 97 (nucleosome)
DNA 1: ATCCTGGAGAATCCCGGTGCCGAGGCCGCTCAATTGGTCGTAGACAGCTCTAGCACCGCTTAAACGCACGTACGCGCTGTCCCCCGCGTTTTAACCGCCTCAAGGCCAACTCCCTAGTCTCCAGGCACGTGTCAGATATATACATCCTGTGAT
DNA 2: ATCACAGGATGTATATATCTGACACGTGCCTGGAGACTAGGGAGTTGGCCTTGAGGCGGTTAAAACGCGGGGGACAGCGCGTACGTGCGTTTAAGCGGTGCTAGAGCTGTCTACGACCAATTGAGCGGCCTCGGCACCGGGATTCTCCAGGAT
modifications: reconstituted with mouse histones H2A, H2B, H3.3 and H4
B2: 98 (nucleosome)
DNA 1: B1 DNA 1 with T100A, C101T, A102C, G104A, C106G, A108C
DNA 2: B1 DNA 2 with T46G, G48C, C50T, T52G, G53A, A54T
modifications: reconstituted with mouse histones H2A, H2B, H3.3 and H4
B3: 99 (nucleosome)
DNA 1: ATCCTGGAGAATCCCGGTGCCGAGGCCGCTCAATTGGTCGTAGACAGCTCTAGCACCGCTTAAACGCACGTACGCGCTGTCCCCCGCGTTTTAACCGCCAATCAAGGCCATCCCTAGTCTCCAGGCACGTGTCAGATATATACATCCTGTGAT
DNA 2: ATCACAGGATGTATATATCTGACACGTGCCTGGAGACTAGGGATGGCCTTGATTGGCGGTTAAAACGCGGGGGACAGCGCGTACGTGCGTTTAAGCGGTGCTAGAGCTGTCTACGACCAATTGAGCGGCCTCGGCACCGGGATTCTCCAGGAT
modifications: reconstituted with mouse histones H2A, H2B, H3.3 and H4
B4: 100 (nucleosome)
DNA 1: B3 DNA 1 with T102G, C103T, A104C, G106A, C108G, A110C, T111A
DNA 2: B3 DNA 2 with A43T, T44G, G46C, C48T, T50G, G51A, A52C
modifications: reconstituted with mouse histones H2A, H2B, H3.3 and H4
B5: 101 (nucleosome)
DNA 1: ATCCTGGAGAATCCCGGTGCCGAGGCCGCTCAATTGGTCGTAGACAGCTCTAGCACCGCTTAAACGCACGTACGCGCTGTCCCCCGCGTTTTAACCGCCAAGGTCAAGGCCACCTAGTCTCCAGGCACGTGTCAGATATATACATCCTGTGAT
DNA 2: ATCACAGGATGTATATATCTGACACGTGCCTGGAGACTAGGTGGCCTTGACCTTGGCGGTTAAAACGCGGGGGACAGCGCGTACGTGCGTTTAAGCGGTGCTAGAGCTGTCTACGACCAATTGAGCGGCCTCGGCACCGGGATTCTCCAGGAT
modifications: reconstituted with mouse histones H2A, H2B, H3.3 and H4
B6: 88 (nucleosome)
DNA 1: ATCCTGGAGAATCCCGGTGCCGAGGCCGCTCAATTGGTCGTAGACAGCTCTAGCACCGCTTAAACGCACGTACGCGCTGTCCCCCGCGTTTCAAGGCCAAAGGGGATTACTCCCTAGTCTCCAGGCACGTGTCAGATATATACATCCTGTGAT
DNA 2: ATCACAGGATGTATATATCTGACACGTGCCTGGAGACTAGGGAGTAATCCCCTTTGGCCTTGAAACGCGGGGGACAGCGCGTACGTGCGTTTAAGCGGTGCTAGAGCTGTCTACGACCAATTGAGCGGCCTCGGCACCGGGATTCTCCAGGAT
modifications: reconstituted with mouse histones H2A, H2B, H3.3 and H4
B7: 95 (nucleosome)
DNA 1: B5 DNA 1 with C98T, T104C, A107T, G108T, G109A, C111T, A112C
DNA 2: B5 DNA 2 with T42G, G43A, C45T, C46A, T47A, A50G, G56A
modifications: reconstituted with mouse histones H2A, H2B, H3.3 and H4
B8: 93 (nucleosome)
DNA 1: B6 DNA 1 with C92T, G95C, G96T, C98A, A100G, A101G, G102C, G103C, G104A
DNA 2: B6 DNA 2 with C50T, C51G, C52G, T53C, T54C, G56T, C58A, C59G, G62A
modifications: reconstituted with mouse histones H2A, H2B, H3.3 and H4
B9: 5 (nucleosome)
DNA 1: B6 DNA 1 with A8T, G9C, T12G, C13G, G16A, C92T, G95C, G96C, C97G, A99C
DNA 2: B6 DNA 2 with T55G, G57C, C58G, C59G, G62A, C138T, G141C, A142C, C145G, T146A
modifications: reconstituted with mouse histones H2A, H2B, H3.3 and H4
B10: 92 (nucleosome)
DNA 1: B1 DNA 1 with C95T, G97A, C98A, C99G, T100G, A102C, C106A, C107T, A108T
DNA 2: B1 DNA 2 with T46A, G47A, G48T, T52G, A54C, G55C, G56T, C57T, G59A
modifications: reconstituted with mouse histones H2A, H2B, H3.3 and H4
B11: 94 (nucleosome)
DNA 1: B6 DNA 1 with C92T, G95C, G96C, C97T, A101G, G103C, G104C, G105A
DNA 2: B6 DNA 2 with C49T, C50G, C51G, T53C, G57A, C58G, C59G, G62A
modifications: reconstituted with mouse histones H2A, H2B, H3.3 and H4
B12: 11 (nucleosome)
DNA 1: B6 DNA 1 with C14T, G16A, G17A, T18G, G22A, C92T, G95C, G96C, C97G, A99C
DNA 2: B6 DNA 2 with T55G, G57C, C58G, C59G, G62A, C132T, A136C, C137T, C138T, G140A
modifications: reconstituted with mouse histones H2A, H2B, H3.3 and H4
B13: 89 (nucleosome)
DNA 1: B6 DNA 1 with C92T, A93C, G95A, C97G, A99C
DNA 2: B6 DNA 2 with T55G, G57C, C59T, T61G, G62A
modifications: reconstituted with mouse histones H2A, H2B, H3.3 and H4
B14: 96 (nucleosome)
DNA 1: B1 DNA 1 with C99T, T100C, C101A, A103G, G105C, C107A, A108T
DNA 2: B1 DNA 2 with T46A, G47T, C49G, T51C, G53T, A54G, G55A
modifications: reconstituted with mouse histones H2A, H2B, H3.3 and H4
B15: 91 (nucleosome)
DNA 1: B6 DNA 1 with C92T, A94T, G95C, G96A, C97A, C98G, A99G, A100C, A101C, G102A
DNA 2: B6 DNA 2 with C52T, T53G, T54G, T55C, G56C, G57T, C58T, C59G, T60A, G62A
modifications: reconstituted with mouse histones H2A, H2B, H3.3 and H4
B16: 90 (nucleosome)
DNA 1: B6 DNA 1 with C92T, A93T, A94C, G95A, G96A, C97G, C98G, A99C, A100C
DNA 2: B6 DNA 2 with T54G, T55G, G56C, G57C, C58T, C59T, T60G, T61A, G62A
modifications: reconstituted with mouse histones H2A, H2B, H3.3 and H4

In one experiment the target is NR5A2 wild type;histone octamer (Homo sapiens;, UniProt O00482;C0HKE1;Q6ZWY9;P84244;P62806 1-541;2-130;2-126;2-136;2-103, |). Put plainly: SeEN-seq (EMSA of nucleosome library followed by sequencing); 0.8 uM human NR5A2; 20 mM Tris-HCl pH 7.5, 120 mM NaCl, 1 mM MgCl2, 10 uM ZnCl2, 1 mM DTT, 100 ug/ml BSA, room temperature, 30 min; 0.1 uM nucleosome library; high values mean tight binding. For orientation: In EMSA bound probe runs differently from free probe, usually more slowly.
As for B1, the binding signal is 0.742 log2 enrichment (bound/unbound, relative to Widom 601).
Still for that read-out and setting: under B2 stands 0.701 log2 enrichment (bound/unbound, relative to Widom 601).
Turning to B3, the binding signal was 0.545 log2 enrichment (bound/unbound, relative to Widom 601).
As to B4, the binding signal was 0.655 log2 enrichment (bound/unbound, relative to Widom 601).
In the case of B5, the binding signal is 2.38 log2 enrichment (bound/unbound, relative to Widom 601).
In the case of B6, the binding signal is 0.636 log2 enrichment (bound/unbound, relative to Widom 601).
Regarding B7, the binding signal was 1.87 log2 enrichment (bound/unbound, relative to Widom 601).
On to B8, for which the binding signal is 0.842 log2 enrichment (bound/unbound, relative to Widom 601).
As to B10, the binding signal was 0.711 log2 enrichment (bound/unbound, relative to Widom 601).
Consider B11, for which the binding signal is 1.36 log2 enrichment (bound/unbound, relative to Widom 601).
With B12, the binding signal was 4.08 log2 enrichment (bound/unbound, relative to Widom 601).
In the case of B13, the binding signal is 0.658 log2 enrichment (bound/unbound, relative to Widom 601).
Take B14: the binding signal is 1.16 log2 enrichment (bound/unbound, relative to Widom 601).
On to B15, for which the binding signal is 0.711 log2 enrichment (bound/unbound, relative to Widom 601).
Consider B16, for which the binding signal was 0.821 log2 enrichment (bound/unbound, relative to Widom 601).

A further experiment concerns the target mouse Nr5a2 wild type;histone octamer (Mus musculus;, UniProt P45448;C0HKE1;Q6ZWY9;P84244;P62806 1-560;2-130;2-126;2-136;2-103, |). Kind of experiment: SeEN-seq (EMSA of nucleosome library followed by sequencing); 1.2 uM mouse Nr5a2; 20 mM Tris-HCl pH 7.5, 120 mM NaCl, 1 mM MgCl2, 10 uM ZnCl2, 1 mM DTT, 100 ug/ml BSA, room temperature, 30 min; 0.1 uM nucleosome library; high values mean tight binding.
Consider B1, for which the binding signal is 0.636 log2 enrichment (bound/unbound, relative to Widom 601).
With B2, the binding signal was 0.557 log2 enrichment (bound/unbound, relative to Widom 601).
Turning to B3, the binding signal was 0.468 log2 enrichment (bound/unbound, relative to Widom 601).
Regarding B4, the binding signal is 0.488 log2 enrichment (bound/unbound, relative to Widom 601).
The same measure, in the same setting: the figure for B5 is 1.47 log2 enrichment (bound/unbound, relative to Widom 601); for B6 it is 0.614 log2 enrichment (bound/unbound, relative to Widom 601).
For B7, the binding signal was 1.29 log2 enrichment (bound/unbound, relative to Widom 601).
With B8, the binding signal was 0.875 log2 enrichment (bound/unbound, relative to Widom 601).
For the molecule B9, the binding signal was 1.14 log2 enrichment (bound/unbound, relative to Widom 601).
In the case of B10, the binding signal is 0.905 log2 enrichment (bound/unbound, relative to Widom 601).
The same measure, in the same setting: the figure for B11 is 1.22 log2 enrichment (bound/unbound, relative to Widom 601).
As for B12, the binding signal was 4.04 log2 enrichment (bound/unbound, relative to Widom 601).
As to B13, the binding signal is 0.574 log2 enrichment (bound/unbound, relative to Widom 601).
On the same count and under the same terms, under B14 stands 1.04 log2 enrichment (bound/unbound, relative to Widom 601).
On to B15, for which the binding signal is 0.746 log2 enrichment (bound/unbound, relative to Widom 601).
With B16, the binding signal was 0.52 log2 enrichment (bound/unbound, relative to Widom 601).

The values are drawn from PMC11102866, “Nucleosome-bound NR5A2 structure reveals pioneer factor mechanism by DNA minor groove anchor competition”.
